Screens from PubChem.
In the library only some 7% were active in any assay of this set; here they are far more common.
AHR act = activators of human aryl hydrocarbon receptor; P35869; AID 2796; activation, % at 5 µM; actives 2.5% (n = 320,000); AHR-responsive luciferase reporter cells, luminescence; in the data active = activation above about 47%;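 also: 0% = vehicle wells and 100% = reference agonist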
ADAM17 inh = inhibitors of human ADAM17; P78536; recombinant ADAM17, EDANS/DABCYL FRET peptide cleavage; inhibition, % at 6.95 µM; actives 0.83% (n = 370,000); AID 720648;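 active = inhibition above the mean of compounds lying between control limits plus 3 SD, set per campaign, cut at about 8.5% in these data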;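 also: 0% = DMSO-only wells as the low control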
GRIN3A LBD mod = NR3A (human) ligand-binding domain modulation | NR3A LBD differential scanning fluorimetry, Tm shift; 0% = protein alone, 100% = glycine-bound protein | Tm shift relative to glycine control, % at 25 µM | actives 2.5% (n = 340,000) | AID 1259313;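 active = melting temperature shift of at least 10% of the positive control shift, at one fixed dose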
ADAM10 inh = inhibits human ADAM10. O14672. recombinant ADAM10, EDANS/DABCYL FRET peptide cleavage, 3 h. inhibition, % at 7 µM. actives 0.62% (n = 370,000). AID 720582;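 active = inhibition above a per-campaign cutoff equal to the mean of compounds falling between control-based bounds plus 3 SD, cut at about 20% in these data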;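 also: 0% = DMSO wells while the 100% control is not disclosed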
proKLK7 act = activators of human kallikrein-7 zymogen | actives 0.9% (n = 370,000) | AID 652039 | purified proKLK7, EDANS-DABCYL substrate fluorescence; 100% is mature enzyme control, 0% vehicle | activation, % at 7 µM;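 active = activation above the mean of all tested compounds plus 3 SD, computed per campaign excluding outliers beyond control limits, cut at about 13% in these data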
Target sequence (P49862 whole entry, looked up): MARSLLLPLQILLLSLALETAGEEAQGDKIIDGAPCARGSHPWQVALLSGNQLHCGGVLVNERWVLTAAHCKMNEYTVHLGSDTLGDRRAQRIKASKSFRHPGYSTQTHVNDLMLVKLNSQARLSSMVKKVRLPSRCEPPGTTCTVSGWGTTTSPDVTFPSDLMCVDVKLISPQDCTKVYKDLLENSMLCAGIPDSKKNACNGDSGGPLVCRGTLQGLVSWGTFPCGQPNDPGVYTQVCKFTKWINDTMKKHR
rCAG RNA binder = molecules binding r(CAG) RNA repeats; r(CAG) RNA repeat, TO-PRO-1 dye displacement fluorescence; inhibition, % at 3 µM; AID 651821; actives 1.3% (n = 370,000);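 active = inhibition above the plate cutoff, the mean of all test compounds on that plate plus 3 SD, cut at about 35% in these data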;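 also: 0% = DMSO alone and 100% = 100 µM mitoxantrone as full dye displacement; higher means more dye released from RNA so lower well fluorescence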
An asterisk follows results filed as active; i = inactive; x = not tested or not shown.

SMILES	AHR act	ADAM17 inh	GRIN3A LBD mod	ADAM10 inh	proKLK7 act	rCAG RNA binder
COCCN1Cc2cc(C(=O)OC)c3c(c2C1=O)c1cc(F)ccc1n3S(=O)(=O)c1ccc(C)cc1	x	-4	x	-3	0	8
O=C(Nc1ccccc1O)c1ccc(NC(=O)C2CC2)cc1	11	1	23*	4	0	-1
Cc1ccc(S(=O)(=O)NCC2CCC(C(=O)NCc3ccc4c(c3)OCO4)CC2)cc1 (stereo not drawn)	1	1	15*	8	0	-2
O=C(Nc1ccc2c(c1)OCO2)c1ccc(Br)o1	129*	5	-9	-1	1	1
O=C(Nc1nccs1)C(=O)c1c[nH]c2ccccc12	59*	-1	-10	-4	1	7
Cc1cccc(C)c1Nc1nnc(SCc2nc3ccccc3c(=O)[nH]2)s1	69*	-2	32*	-5	0	-5
CCCC[C@H]1C2CC(OC(=O)NCc3ccc(Cl)cc3)C(C2)[C@H]2CCCCN21 (stereo partly drawn)	x	-2	x	3	0	-2
CC(=O)c1ccc(OCCCC(=O)Nc2ccc(S(=O)(=O)N3CCOCC3)cc2)cc1	0	-5	22*	0	0	2
Cc1ccc(Oc2coc3cc(OC(=O)c4cccs4)ccc3c2=O)cc1	5	-56	-2	-209	45*	4
COc1ccc2cc3cc(C(=O)NCCc4ccc(OC)c(OC)c4)oc3nc2c1	-7	-99	-12	-490	-74	-4
O=C(Nc1cccc(C(F)(F)F)c1)c1cccnc1	56*	x	1	x	x	x
N#Cc1ccc(Cn2nnc(-c3ccc(N4CCOCC4)cc3)n2)cc1	x	-4	x	-7	0	1
CCOc1ccc(/C=C2\SC(=O)N(c3ccc(O)cc3)C2=O)cc1OC	-2	x	-4	x	x	x
Cc1ccccc1C(=O)Nc1ccc(C(=O)N/N=C/c2ccc(O)cc2)cc1	2	2	28*	4	0	6
COC(=O)[C@]12C[C@H](CC(=O)NCc3cccs3)C(=O)N(Cc3ccc(Cl)cc3Cl)C1=C[C@H](C(C)(C)C)O[C@@H]2C	x	4	x	4	0	5
Cc1nc(NC(=O)c2ccc(F)cc2)sc1C(=O)Nc1ccc2c(c1)CCC2	16	2	5	1	0	2
O=C(C1CCCN1S(=O)(=O)c1cccc([N+](=O)[O-])c1)N1CCN(c2ccccc2)CC1 (stereo not drawn)	x	3	x	5	0	1
Cc1ccc(CNC(=O)c2oc3ccc(S(=O)(=O)N4CCOCC4)cc3c2C)cc1	1	4	-32	14	0	1
CC(C)Cn1c(=O)c2ccccc2n2c(SCC(=O)N3c4ccccc4CC3C)nnc12 (stereo not drawn)	0	-2	20*	5	-1	0
CCOc1cccc(-c2c(C(=O)N/N=C(\C)c3ccccn3)nnn2-c2nonc2N)c1	0	0	31*	4	0	2
COc1ccc(C(=O)O)cc1S(=O)(=O)Nc1cccc(C(F)(F)F)c1	0	-2	1	4	0	2
CCn1nc([N+](=O)[O-])c(C(C#N)c2nc3ccccc3n2C)c(Cl)c1=O (stereo not drawn)	47	1	-2	-10	0	20
N=C1/C(=C/c2coc3ccccc3c2=O)C(=O)N=C2SC(c3ccco3)=NN12	6	x	1	x	x	x
Cn1cc(C(=O)C(=O)N2CCc3ccccc32)c2ccccc21	63*	-1	5	0	0	-4
O=c1[nH]c(C2CCN(S(=O)(=O)c3ccc(S(=O)(=O)NC4CC4)cc3)CC2)nc2c1nnn2Cc1ccc(F)cc1	-1	1	10*	11	0	9
SMILES	AHR act	ADAM17 inh	GRIN3A LBD mod	ADAM10 inh	proKLK7 act	rCAG RNA binder
CC1CCN(c2cc(N3CCOCC3)c(F)cc2[N+](=O)[O-])CC1	1	-2	15*	-4	0	-1
CCOC(=O)C1=NN(c2ccc(OC)cc2)C2C(=O)N(c3ccccc3OC)C(=O)C12 (stereo not drawn)	2	0	0	2	-2	3
COc1ccc2c(c1)[C@@H]1[C@H](CO2)[C@H](c2ccccc2)[C@]2(C)C(=O)Nc3ccc(C)cc3C(=O)N12	4	x	-6	x	x	x
COc1ccccc1C/C(N)=N/OC(=O)c1ccco1	1	0	-2	-2	0	0
CCc1nnc(NC(=O)CSc2nc3[nH]c(=O)cc(O)c3s2)s1	6	0	-2	-11	0	23
COCCNC(=O)/C(C#N)=C/c1ccc(OCc2ccccc2)cc1	2	1	4	5	1	-2
